Measured values from PubChem BioAssay AID686971 (National Center for Advancing Translational Sciences (NCATS), 2013).
Screen size: about 360,000 compounds; about 7,500 (2.1%) were called active. A call without a number means that no potency is given here. Not shown: some 8% with an inconclusive outcome. Calls follow the shape of the dose curve; as a rule, active = well fitted cell-killing curve with a large enough effect; inconclusive = small, poorly fitted or top-dose-only effect, or effect the other way, or another doubt; inactive = no such curve, though single readings can be large or run the other way. The full list was thinned out, with actives kept by preference.

assay: qHTS for induction of synthetic lethality in tumor cells producing 2HG: qHTS for the HT-1080-IDH1KD cell line; settings: HT-1080 IDH1 knockdown viability, ATP luminescence, 48 h; series mostly up to 46.1 µM
Method in brief: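 In this qHTS, HT-1080 cells depleted of IDH1 are exposed for 48 h at 37 °C to compound titrations. Toxicity is scored from CellTiter-Glo luminescence, with DMSO as full viability and medium alone as none.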
Potency is read from the fitted curve at half-maximal effect.

Row | SMILES | Potency
1 | O=c1cc(-c2ccccc2)[nH]c2cc(F)ccc12 | 4.11 µM (active)
2 | O=C(Nc1ccccc1)c1ccccc1Br | inactive
3 | CCCCCC(=O)N1C[C@H](O)[C@@H](n2cc(COC(=O)c3ccccc3)nn2)C[C@@H]1c1ccc(C)cc1 | inactive
4 | O=C(OCc1cn([C@H]2C[C@H](c3ccccc3)N(C(=O)c3cccs3)C[C@@H]2O)nn1)c1ccccc1 | inactive
5 | CCOc1ccc(NC(=O)c2cc(C)nc3ccccc23)cc1 | inactive
6 | CN(C)C(CNC(=O)c1cc2ccccc2o1)c1ccccc1 (stereo unspecified) | inactive
7 | O=[N+]([O-])c1ccc(N=Cc2c(O)ccc3ccccc23)cc1 | 9.2 µM (active)
8 | CC(=O)Nc1cccc(-c2ccnc3c2CC(C)(C(=O)NCc2ccccc2)O3)c1 (stereo unspecified) | 0.651 µM (active)
9 | O=C(C[C@H]1C[C@H]2c3cc(NS(=O)(=O)c4ccc(F)cc4)ccc3O[C@H]2[C@H](CO)O1)NCc1cc(F)ccc1F | inactive
10 | CN1CCN(C(=O)c2ccc(-c3cc4nc(NCc5cccnc5)n(C)c(=O)c4s3)cc2)CC1 | inactive
11 | CC1(C(=O)NS(=O)(=O)c2ccc(C#N)cc2)CCN1C(=O)CC1CCCC1 (stereo unspecified) | inactive
12 | CN(C)CCNC(=O)/C(=C/c1cccc([N+](=O)[O-])c1)NC(=O)c1ccccc1 | inactive
13 | Cc1cccc(NC(=O)C(C)SCc2ccccc2)c1 (stereo unspecified) | inactive
14 | CC1=C(C)CC(C(=O)NNC(=O)c2ccccc2O)C(C(=O)O)C1 (stereo unspecified) | inactive
15 | COc1ccc2sc(N(CCCN(C)C)C(=O)c3ccc(S(=O)(=O)N(C)C4CCCCC4)cc3)nc2c1 | inactive
16 | CCCCCn1c(SCCC(C)C)nc2c1c(=O)[nH]c(=O)n2C | 20.6 µM (active)
17 | O=C(CCC(=O)OCc1ccc(Cl)cc1)Nc1ccccc1 | inactive
18 | Cc1ccccc1NC(=O)CSc1nc2ccc(Nc3nc(N4CCOCC4)nc(N4CCOCC4)n3)cc2s1 | inactive
19 | COc1ccc2nc(-c3ccccn3)ccc2c1 | inactive
20 | O=C(COc1cccc(Cl)c1)NCc1ccccc1 | inactive
21 | O=C(N=C1SC2CS(=O)(=O)CC2N1Cc1ccccc1)c1ccccc1 (stereo unspecified) | inactive
22 | COCCNC(=O)C1CCCN(Cc2ccccc2Cl)CC1 (stereo unspecified) | inactive
23 | COc1ccccc1Cc1c(-c2ccc(Cl)cc2)nc2ccc(Cl)cn12 | inactive
24 | COC(=O)C1=C(Nc2ccc(C)cc2)C=C(C)C(C(=O)OC)C1c1ccc(F)cc1 (stereo unspecified) | 11.2 µM (active)
25 | COc1ccc(Br)cc1/C=N/NC(=O)c1cccc(S(=O)(=O)N2CCOCC2)c1 | inactive
26 | Cn1nc(N)c2ncc(C(Cl)(Cl)Cl)nc21 | inactive
